Source: PubChem BioAssay AID624330 (Southern Research Specialized Biocontainment Screening …, 2012)
Screen size: about 340,000 compounds; about 2,100 (0.62%) were called active.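 The calls were made as follows: active = first-screen hits whose inhibition reached a set limit at any dose in the follow-up dose series; inconclusive = inhibition above the set first-screen limit but never retested; inactive = the rest.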 Not all results are given here. Measured potencies and affinities stand elsewhere.

target: Rac GTPase-activating protein 1 (Homo sapiens) (UniProt Q9H0H5); assay: MgcRacGAP GTPase-activating activity inhibitors, confirmation, biochemical, ADP Hunter fluorescence, primary and confirmatory (AID 624330); conditions: MgcRacGAP-stimulated Rac1 GTP hydrolysis, at 30 µM, hits give high values, GST-tagged Rac1 F28L mutant substrate;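 also: fluorescence reports GDP produced by GAP-driven GTP hydrolysis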
Sequence (Q9H0H5 whole entry, looked up): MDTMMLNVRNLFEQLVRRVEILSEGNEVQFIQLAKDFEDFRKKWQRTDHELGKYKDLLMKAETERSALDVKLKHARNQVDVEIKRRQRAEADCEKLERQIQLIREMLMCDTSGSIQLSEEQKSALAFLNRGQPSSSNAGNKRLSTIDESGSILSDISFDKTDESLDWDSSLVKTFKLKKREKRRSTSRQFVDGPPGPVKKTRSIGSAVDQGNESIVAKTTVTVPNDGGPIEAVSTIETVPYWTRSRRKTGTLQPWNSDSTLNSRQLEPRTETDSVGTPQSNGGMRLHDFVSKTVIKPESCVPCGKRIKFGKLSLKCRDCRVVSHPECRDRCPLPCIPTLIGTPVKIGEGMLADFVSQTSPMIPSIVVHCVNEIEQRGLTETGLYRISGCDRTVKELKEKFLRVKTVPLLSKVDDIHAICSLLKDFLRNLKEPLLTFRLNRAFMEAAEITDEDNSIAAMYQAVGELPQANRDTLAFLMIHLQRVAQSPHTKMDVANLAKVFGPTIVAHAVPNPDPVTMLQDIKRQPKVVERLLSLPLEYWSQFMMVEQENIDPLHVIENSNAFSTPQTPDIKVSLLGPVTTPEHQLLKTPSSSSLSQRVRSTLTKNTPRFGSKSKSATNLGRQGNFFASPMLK

inhibition, inactive:
COc1ccc(OC)c(C(C[N+](=O)[O-])c2c(C)cc3ccccn23)c1 (centres undefined) 5.52%
Cc1c(N2CCCCC2)[nH]c2ccccc12 8.41%
Cc1cccc(OCC(=O)Nc2ccc(N3CCN(C(=O)c4ccco4)CC3)cc2)c1C 8.56%
Cn1c(-c2cccc(Br)c2)cnc1NCc1cccnc1 29.7%
Cn1c(-c2ccc(Br)cc2)cnc1NCc1ccc(C#N)cc1 21.2%
Cn1c(-c2ccc(F)cc2)cnc1NCc1ccc(F)cc1 16.6%
COc1cc(CNc2ncc(-c3ccc(Br)cc3)n2C)cc(OC)c1OC 29.8%
Cn1c(-c2ccc(Br)cc2)cnc1NCc1cccnc1 18.7%
Cn1c(-c2ccc(F)cc2)cnc1NCc1cccc(F)c1 9.97%
C[C@H](CO)N1C[C@H](C)[C@@H](CN(C)S(=O)(=O)c2ccc(F)cc2)Oc2c(NC(=O)Cc3ccccc3)cccc2C1=O 9.78%
CCCc1nc2ccccc2c(=O)n1NC(=O)c1c(O)c2ccccc2n(C)c1=O -1.3%
Cc1ccc(N=C2C(=O)Nc3ccccc32)cc1C 1.21%
O=C1Nc2ccccc2C1=Nc1ccc(F)cc1 6.47%
COc1cccc(NC(=O)C(c2ccccc2)N2CCNC(=O)C2)c1 (centres undefined) -3.03%
CN(CC(=O)Nc1c(Cl)cccc1Cl)C(=O)Cc1ccc2c(c1)CCC2 4.3%
COc1ccc(/C=C/c2ccc3ccccc3[n+]2C)cc1OC -0.83%
CC[n+]1c(/C=C/c2ccc(OC(C)=O)c(OC)c2)ccc2ccccc21 27%
Cc1ccc(N/C=C/C(=O)c2cccs2)cc1 1.9%
O=C(/C=C/Nc1ccc(F)cc1)c1cccs1 8.26%
COc1ccc(C)cc1N(CC(=O)Nc1cccnc1)S(=O)(=O)c1ccc(C)cc1 3.72%
O=C(CCSc1nnc(-c2ccco2)o1)Nc1ccc(Cl)cc1 5.12%
Cc1ccc(S(=O)(=O)N2CCOCC2)cc1C(=O)NC1CCCC1 6.35%
COC(=O)c1cccc(/C=N/NC(N)=S)c1O 14.2%
NC(=S)N/N=C/c1ccccc1O 10.3%
COc1ccc(N(C(C)=O)S(=O)(=O)c2cc(OC)ccc2OC)cc1 12.7%
COc1ccc(N2CCN(c3ccc(N)cc3C#N)CC2)cc1 27.6%
COc1ccc(C(=O)N2CCN(c3ncccn3)CC2)cc1 0.88%
COc1ccnc(N2CCN(c3ccccc3)CC2)c1C#N 8.98%
COc1cccc(N2CCN(c3ncccn3)CC2)c1 5.71%
COc1ccc(C(=O)NCC(=O)OCc2ccc(Br)cc2)cc1 11.1%
CC(c1nccs1)N(C)C(=O)CCc1nnc(Cc2c[nH]c3ccccc23)o1 (centres undefined) 11.5%
COC(=O)C1=C(C)N(CC2CCCO2)C(=O)C1 (centres undefined) 4.38%
O=C1/C(=C/c2ccc(O)cc2)SC(=S)N1CC1CCCO1 (centres undefined) 31.1%
O=C(N/N=C/c1ccc(-c2ccccc2C(=O)O)o1)c1cccs1 11.8%
COc1ccc(-c2noc(-c3ccccc3C(=O)NCc3ccco3)n2)cc1 8.25%
CCCNC(=O)CN1CCN(c2cc3ccccc3c(Cl)n2)CC1 4.31%
CC(=O)Nc1ccc(Oc2nc(C(F)(F)F)nc3ccccc23)cc1 11.9%
Cc1cccc(Oc2nc(-c3ccccn3)nc3ccccc23)c1 11.2%
CC(C)(C)S(=O)(=O)N1C[C@@H]2CC/C=C\C/C(c3ccccc3)=C\2[C@H]1CCO 6.06%
C=C1CCN([C@@H](CC(C)C)C(=O)NCc2ccc(OC)cc2)S(=O)(=O)c2ccccc21 13.2%
COc1ccc2ccccc2c1C1NC(=O)NC(C)=C1[N+](=O)[O-] (centres undefined) 1.63%
CC[n+]1c(/C=C/C=C/N(C(C)=O)c2ccccc2)sc2ccccc21 23.1%
CN(CCCS(=O)(=O)[O-])c1ccc(/C=C/c2ccc3ccccc3[n+]2C)cc1 9.16%
CCN(CC)c1ccc(/C=C/c2ccc3ccc(OC)cc3[n+]2CC)cc1 12.8%
CN(C)c1ccc(/C=C/c2nc3ccccc3s2)cc1 13.3%
C[n+]1c(/C=C/c2ccc3c(c2)OCO3)ccc2ccccc21 -4.73%
CC[n+]1c(/C=C/c2ccc(OC)c(OC)c2)ccc2ccccc21 11.3%
COc1ccccc1N1CCN(C(=O)C(=O)c2cn(CC(=O)N3CCCCCC3)c3ccccc23)CC1 4.2%
Cc1ccc2oc(=O)c3cnn(CC(=O)N(CCCN4CCOCC4)Cc4ccco4)c3c2c1 5.12%
CCCN(CCC)CCNC(=O)CCC(=O)Nc1ccc2nc(N3CCN(C)CC3)cc(C)c2c1 26.7%
CCCCNC(=O)CCC(=O)Nc1ccc2nc(N3CCN(C)CC3)cc(C)c2c1 11.9%
CCN(C(=O)CN1C(=O)c2ccc([N+](=O)[O-])cc2C1=O)C1CCCCC1 -1.26%
COc1cccc(OCC(O)CNC2CCCC2)c1 (centres undefined) -1.44%
CCC(CC)CN1C(Nc2ccccc2)=NC[C@@H]1C 1.3%
C=CCc1cc(/C=C2/NC(=O)N(CC(=O)OC)C2=O)cc(OC)c1O 10.1%
O=C(CSc1nc(C2CCCCC2)n(-c2ccccc2)n1)NCC(F)(F)F 8.72%
NC(=O)NC(=O)CSc1nc(C2CCCCC2)n(-c2ccccc2)n1 3.47%
O=C(Nc1nccs1)C1CC(=O)N(CCc2ccc(F)cc2)C1 (centres undefined) 6.31%
Nc1nonc1-n1nnc(C(=O)N/N=C/c2cccc(Cl)c2)c1CN1CCCCCC1 3.77%
C=CCOC1COC2C(OCC=C)COC12 (centres undefined) 3.53%
c1ccc(CCNCCOc2ccccc2)cc1 17.6%
Cc1ccc(OCCCCNC(C)c2ccccc2)c(C)c1 (centres undefined) 28.7%
COc1ccc(OCCCNCCc2ccccc2)cc1 4.94%
CC(=O)NCCOc1cccc2ccccc12 -4.94%
Cc1ccc(S(=O)(=O)N2CC=C(C(=O)NCc3ccccc3)CC2)cc1 6.07%
CC(=O)c1ccc(NC(=O)C[n+]2ccccc2)cc1 10.2%
CCOc1ccc(CCNC(=O)COC(=O)c2cc(OC)c(OC)cc2[N+](=O)[O-])cc1OCC -1.41%
Cc1ccc(NC(=O)CN(C)Cc2nc3ccccc3c(=O)[nH]2)c(Br)c1 4.68%
COCCCNc1nc2cc(OC)c(OC)cc2c2nc(-c3ccccc3)nn12 2.71%
COCCNc1nc(=S)[nH]c2cc(OC)c(OC)cc12 15.3%
CCOc1cc2nc(-c3ccc(OC)c(OC)c3)nc(NCCCN3CCOCC3)c2cc1OC 18.4%
CCOCCCNCc1ccc(OC)c(OC)c1 13.9%
CCCCn1c(N)c(N(CC(C)C)C(=O)CCNC(=O)c2ccccc2Cl)c(=O)[nH]c1=O 6.4%
CCOc1cc(C(=S)N2CCOCC2)ccc1OS(=O)(=O)c1ccc(OC)cc1 3.51%
C[C@@H]1CN([C@H](C)CO)C(=O)CCCn2nncc2CO[C@H]1CN(C)S(=O)(=O)c1ccc2ccccc2c1 12.9%
CCCCNC(=O)Cn1cnc2c(cnn2-c2ccc(C)cc2)c1=O 6.17%
Clc1ccc(N=c2ssnc2Cl)cc1 14.7%
Clc1nssc1=Nc1ccccc1 13.8%
O=C(N/N=C/c1ccc([N+](=O)[O-])o1)c1cc(-c2cccc(Br)c2)nc2ccccc12 -2.15%
Cn1c(=Nc2ccc(N3CCOCC3)cc2)ccc2ccccc21 16.1%
C/C(=N\N=c1/sc2ccccc2n1C)c1ccc(N2CCOCC2)cc1 6.81%
O=[N+]([O-])c1cccc(-c2ccc(C(=S)N3CCN(c4ccc(F)cc4)CC3)o2)c1 5.79%
CN(C)c1ccc2nsnc2c1[N+](=O)[O-] 7.42%
Cc1ccc2nsnc2c1NC(=O)c1ccc([N+](=O)[O-])cc1 14.4%
Brc1ccc(-c2cn3c(n2)SCC3)cc1 15.1%
Cc1ccc(-c2cn3c(n2)SCC3)cc1 14.4%
CCCCNc1c(-c2ccc(SC3CCCCC3)c(OC)c2)nc2ccc(C)cn12 2.06%
O=C(Nc1ncccn1)C1c2ccccc2Oc2ccccc21 2.37%
COC(=O)c1ccc(Oc2ccc3nnc(C)n3n2)cc1 -0.14%
COc1ccc2nnc(-c3ccccc3)n2n1 10.9%
CC(=O)Nc1ccc2sc(NC(=O)CN3CCOCC3)nc2c1 7.43%
CCCCc1cc(=O)oc2cc(OCC(=O)Nc3ccccn3)ccc12 11.4%
Cc1ccn2c(C(C)O)nnc2c1 (centres undefined) 11.7%
CSc1nc(=O)n2cccc(C)c2n1 0.29%
Cc1cccn2c(N)c(-c3ccccc3)nc12 7.39%
c1ccn2c(Cc3nnc4ccccn34)nnc2c1 3.25%
Cc1ccn2c(=O)cc(C)nc2c1 -1.02%
Fc1ccc(-c2nnc3ccccn23)cc1 0.86%
O=C(CCC(=O)N1CCOCC1)NCCc1ccccc1 0.87%
